Reference: PubChem BioAssay AID1159580 (chemical genetic matrix, 2015)
“And” between values parts separate entries of the source, which are not always exact repeats. Identical values can stand only once. Out of some 5,500 compounds screened, about 2,000 (36%) were called active. About 18% were inconclusive and are not listed. No stated cut-off is given here; in the data, active means normalized growth mostly below about 0.91 (no sharp cut-off); inconclusive means no clear call, values can overlap the other calls; inactive means mostly above about 0.92. The list shows a part of the results.

Experiment: chemical genetic growth profiling, strain panel (AID 1159580);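 further: tested at 20 µM; growth read once vehicle control cultures reached saturation at 30 °C; 1 = growth at the plate median or of vehicle wells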
Details: S. cerevisiae deletion strains, growth OD

Measured: normalized growth

Clc1cccc(Cl)c1NC1=NCCN1
inactive: locus YAL021C, strain ccr4, stronger effect = lower value 0.973 | locus YAL026C, strain drs2, stronger effect = lower value 1.01 | locus YAL030W, strain snc1, stronger effect = lower value 0.993 | locus YAL040C, strain CLN3, stronger effect = lower value 0.999 | locus YBL061C, strain skt5, stronger effect = lower value 0.972 | locus YBR009C, strain hhf1, stronger effect = lower value 1 | locus YBR021W, strain FUR4, stronger effect = lower value 1.03 | locus YBR023C, strain chs3, stronger effect = lower value 0.983 | locus YBR171W, strain sec66, stronger effect = lower value 0.977 | locus YBR229C, strain ROT2, stronger effect = lower value 0.999 | locus YBR231C, strain swc5, stronger effect = lower value 0.998 | locus YBR279W, strain paf1, stronger effect = lower value 1.01 | locus YCL011C, strain gbp2, stronger effect = lower value 0.96 | locus YCL016C, strain dcc1, stronger effect = lower value 0.962 | locus YCL029C, strain bik1, stronger effect = lower value 1.02 | locus YCL061C, strain MRC1, stronger effect = lower value 0.989 | locus YCL069W, strain vba3, stronger effect = lower value 0.991 | locus YCR088W, strain abp1, stronger effect = lower value 0.992 | locus YDL005C, strain med2, stronger effect = lower value 0.996 | locus YDL035C, strain GPR1, stronger effect = lower value 1.02 | locus YDL040C, strain nat1, stronger effect = lower value 1.01 | locus YDL074C, strain BRE1, stronger effect = lower value 1.03 | locus YDL101C, strain DUN1, stronger effect = lower value 1.02 | locus YDL134C, strain PPH21, stronger effect = lower value 1.01 | locus YDL185W, strain tfp1, stronger effect = lower value 1.01 | locus YDL192W, strain arf1, stronger effect = lower value 1.02 | locus YDR001C, strain nth1, stronger effect = lower value 0.972 | locus YDR069C, strain doa4, stronger effect = lower value 0.992 | locus YDR101C, strain arx1, stronger effect = lower value 1.03 | locus YDR137W, strain rgp1, stronger effect = lower value 0.959 | locus YDR150W, strain NUM1, stronger effect = lower value 1.01 | locus YDR159W, strain sac3, stronger effect = lower value 1.01 | locus YDR162C, strain NBP2, stronger effect = lower value 1.01 | locus YDR195W, strain ref2 0.994 | locus YDR297W, strain sur2, stronger effect = lower value 0.98 | locus YDR318W, strain mcm21, stronger effect = lower value 1.02 | locus YDR334W, strain swr1, stronger effect = lower value 0.954 | locus YDR335W, strain msn5, stronger effect = lower value 0.973 | locus YDR388W, stronger effect = lower value 1.01 | locus YDR392W, strain spt3, stronger effect = lower value 0.904 | locus YDR502C, strain sam2, stronger effect = lower value 1.03 | locus YEL003W, strain gim4, stronger effect = lower value 0.984 | locus YEL037C, strain rad23, stronger effect = lower value 0.999 | locus YEL061C, strain CIN8 (second series), stronger effect = lower value 0.988 | locus YEL061C, strain CIN8, stronger effect = lower value 1.01 | locus YER002W, strain NOP16, stronger effect = lower value 0.99 | locus YER015W, strain faa2, stronger effect = lower value 1 | locus YER016W, strain bim1, stronger effect = lower value 0.996 | locus YER110C, stronger effect = lower value 1.02 | locus YER111C, strain swi4, stronger effect = lower value 0.993 | locus YER155C, strain BEM2 (second series), stronger effect = lower value 1 | locus YER155C, strain BEM2, stronger effect = lower value 1.01 | locus YER167W, strain BCK2, stronger effect = lower value 1.01 | locus YFR010W, strain ubp6, stronger effect = lower value 0.998 | locus YGL078C, strain dbp3, stronger effect = lower value 1.03 | locus YGL086W, strain mad1, stronger effect = lower value 1.06 | locus YGL167C, strain pmr1, stronger effect = lower value 0.991 | locus YGL173C, strain kem1, stronger effect = lower value 0.985 | locus YGL227W, strain vid30, stronger effect = lower value 0.992 | locus YGL240W, strain doc1, stronger effect = lower value 0.995 | locus YGL248W, strain PDE1, stronger effect = lower value 1.03 | locus YGL253W, strain hxk2, stronger effect = lower value 0.963 | locus YGR135W, strain pre9, stronger effect = lower value 1.04 | locus YGR229C, strain SMI1, stronger effect = lower value 0.992 | locus YGR252W, strain gcn5, stronger effect = lower value 1.05 | locus YHR013C, strain ard1, stronger effect = lower value 0.965 | locus YHR027C, strain rpn1, stronger effect = lower value 0.98 | locus YHR030C, strain SLT2, stronger effect = lower value 1.01 and 0.969 | locus YHR079C, strain IRE1 (second series), stronger effect = lower value 1.02 | locus YHR079C, strain IRE1, stronger effect = lower value 0.98 | locus YHR094C, strain hxt1, stronger effect = lower value 1.02 | locus YHR129C, strain ARP1, stronger effect = lower value 1.01 | locus YHR142W, strain chs7, stronger effect = lower value 0.932 | locus YHR200W, strain rpn10, stronger effect = lower value 1.02 | locus YIL066C, strain RNR3, stronger effect = lower value 1.01 | locus YIL073C, strain SPO22, stronger effect = lower value 1.07 | locus YIL125W, strain kgd1, stronger effect = lower value 1.02 | locus YIR030C, strain dcg1, stronger effect = lower value 1.01 | locus YJL092W, strain hpr5, stronger effect = lower value 0.994 | locus YJL095W, strain BCK1 (second series), stronger effect = lower value 0.983 | locus YJL095W, strain BCK1, stronger effect = lower value 1.04 and 0.975 | locus YJL115W, strain asf1, stronger effect = lower value 0.969 | locus YJL129C, strain trk1, stronger effect = lower value 0.97 | locus YJL134W, strain LCB3, stronger effect = lower value 1.01 | locus YJL154C, strain vps35, stronger effect = lower value 0.972 | locus YJL164C, strain tpk1, stronger effect = lower value 0.996 | locus YJL166W, strain qcr8, stronger effect = lower value 0.953 | locus YJL168C, strain set2, stronger effect = lower value 1.02 | locus YJL187C, strain SWE1 (second series), stronger effect = lower value 1.03 | locus YJL187C, strain SWE1, stronger effect = lower value 1 | locus YJR043C, strain POL32, stronger effect = lower value 1.03 | locus YJR066W, strain TOR1, stronger effect = lower value 0.996 | locus YJR075W, strain HOC1, stronger effect = lower value 1.01 | locus YKL009W, strain mrt4, stronger effect = lower value 1.02 | locus YKL068W, stronger effect = lower value 1 | locus YKL085W, strain MDH1 (second series), stronger effect = lower value 1.06 | locus YKL085W, strain MDH1, stronger effect = lower value 1.06 | locus YKL160W, strain elf1, stronger effect = lower value 0.951 | locus YKL190W, strain CNB1, stronger effect = lower value 1.01 | locus YKR001C, strain vps1, stronger effect = lower value 1.01 | locus YKR026C, strain gcn3, stronger effect = lower value 0.986 | locus YKR091W, strain srl3, stronger effect = lower value 0.982 | locus YLL001W, strain dnm1, stronger effect = lower value 0.933 | locus YLL026W, stronger effect = lower value 0.986 | locus YLL041C, strain sdh2, stronger effect = lower value 1 | locus YLR027C, strain aat2, stronger effect = lower value 1.01 | locus YLR039C, strain RIC1, stronger effect = lower value 1.01 | locus YLR058C, strain SHM2, stronger effect = lower value 1.02 | locus YLR102C, strain apc9, stronger effect = lower value 1.01 | locus YLR113W, strain HOG1, stronger effect = lower value 0.951 | locus YLR221C, strain rsa3, stronger effect = lower value 0.944 | locus YLR258W, strain gsy2, stronger effect = lower value 0.985 | locus YLR262C, strain YPT6 (second series), stronger effect = lower value 0.974 | locus YLR262C, strain YPT6, stronger effect = lower value 0.982 | locus YLR268W, strain sec22, stronger effect = lower value 1.02 | locus YLR320W, strain mms22, stronger effect = lower value 0.944 | locus YLR330W, strain CHS5, stronger effect = lower value 1.01 | locus YLR342W, strain FKS1 (second series), stronger effect = lower value 1.01 | locus YLR342W, strain FKS1, stronger effect = lower value 0.995 | locus YLR357W, strain rsc2, stronger effect = lower value 0.974 | locus YLR370C, strain arc18, stronger effect = lower value 0.968 | locus YLR371W, strain rom2, stronger effect = lower value 1.01 | locus YLR384C, strain iki3, stronger effect = lower value 0.988 | locus YLR418C, strain cdc73, stronger effect = lower value 1.05 | locus YML016C, strain PPZ1, stronger effect = lower value 1 | locus YML032C, strain rad52, stronger effect = lower value 1.02 | locus YML120C, strain ndi1, stronger effect = lower value 0.941 | locus YML124C, strain tub3, stronger effect = lower value 1.01 | locus YMR058W, strain fet3, stronger effect = lower value 0.99 | locus YMR078C, strain ctf18, stronger effect = lower value 1.01 | locus YMR125W, strain sto1, stronger effect = lower value 0.958 | locus YMR129W, stronger effect = lower value 0.999 | locus YMR205C, strain PFK2, stronger effect = lower value 0.947 | locus YMR223W, strain ubp8, stronger effect = lower value 1.04 | locus YMR231W, strain pep5, stronger effect = lower value 0.999 | locus YMR263W, strain SAP30, stronger effect = lower value 0.988 | locus YMR307W, strain GAS1, stronger effect = lower value 1.09 | locus YNL067W, strain RPL9B, stronger effect = lower value 1.05 | locus YNL071W, strain lat1, stronger effect = lower value 0.993 | locus YNL175C, strain NOP13, stronger effect = lower value 1.01 | locus YNL183C, strain NPR1, stronger effect = lower value 0.926 | locus YNL197C, strain WHI3, stronger effect = lower value 0.999 | locus YNL209W, strain ssb2, stronger effect = lower value 0.991 | locus YNL224C, strain SQS1, stronger effect = lower value 1 | locus YNL233W, strain BNI4, stronger effect = lower value 1.02 | locus YNL248C, strain rpa49, stronger effect = lower value 0.995 | locus YNL250W, strain rad50, stronger effect = lower value 1.02 | locus YNL271C, strain bni1, stronger effect = lower value 1.02 | locus YNL298W, strain CLA4, stronger effect = lower value 1.02 | locus YNL307C, strain MCK1, stronger effect = lower value 1.02 | locus YNL322C, strain KRE1 (second series), stronger effect = lower value 0.982 | locus YNR049C, strain mso1, stronger effect = lower value 0.981 | locus YNR052C, strain pop2, stronger effect = lower value 1.02 | locus YOL006C, strain TOP1, stronger effect = lower value 1.18 | locus YOL012C, strain htz1 0.754 | locus YOL147C, strain pex11, stronger effect = lower value 1.02 | locus YOR001W, strain rrp6, stronger effect = lower value 1.04 | locus YOR061W, strain CKA2, stronger effect = lower value 1.01 | locus YOR069W, strain VPS5, stronger effect = lower value 1.01 | locus YOR070C, strain gyp1, stronger effect = lower value 0.996 | locus YOR080W, strain dia2, stronger effect = lower value 0.979 | locus YOR083W, strain WHI5 (second series), stronger effect = lower value 0.997 | locus YOR083W, strain WHI5, stronger effect = lower value 0.957 | locus YOR106W, strain vam3, stronger effect = lower value 0.944 | locus YOR136W, strain idh2, stronger effect = lower value 1.03 | locus YOR144C, strain elg1, stronger effect = lower value 1.01 | locus YOR184W, strain ser1, stronger effect = lower value 1.03 | locus YOR231W, strain MKK1, stronger effect = lower value 0.989 | locus YOR265W, strain rbl2, stronger effect = lower value 1 | locus YOR270C, strain vph1, stronger effect = lower value 0.939 | locus YOR290C, strain snf2, stronger effect = lower value 0.939 | locus YOR316C, strain cot1, stronger effect = lower value 1.02 | locus YPL051W, strain arl3, stronger effect = lower value 0.991 | locus YPL055C, strain LGE1, stronger effect = lower value 1.04 | locus YPL078C, strain atp4, stronger effect = lower value 0.954 | locus YPL106C, strain sse1, stronger effect = lower value 0.94 | locus YPL240C, strain hsp82, stronger effect = lower value 1 | locus YPL256C, strain CLN2, stronger effect = lower value 0.993 | locus YPR119W, strain clb2, stronger effect = lower value 1.02 | locus YPR141C, strain kar3, stronger effect = lower value 1.01 | locus YPR163C, strain tif3, stronger effect = lower value 1.01 | locus YPR167C, strain met16, stronger effect = lower value 1.01 | strain wtn01, stronger effect = lower value 1.04
